High-throughput results as filed in PubChem BioAssay.
The full list was thinned out, with hits kept by preference.
RE007 growth inh – less growth of the S. pombe RE007 Vpr strain; S. pombe RE007 Vpr strain, BacTiter-Glo ATP luminescence, 24 h; Potency, µM (titrated, usually from 92.2 µM), inactives show at the top dose activity change, negative = less growth, actives largely listed as inhibitors; hit rate 0.21% among 360,000; AID 651644; active = well fitted falling curve with a large enough effect; inconclusive = small, poorly fitted or top-dose-only effect; inactive = no such curve, though single readings can be large or run the other way; also: potency is read from the fitted curve at half-maximal effect; % is scaled to controls: 0 for no effect and ±100 for the full control effect; nearly all actives have a fitted effect of over 50% in size
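Fission yeast strain RE007, carrying one chromosomally integrated HIV-1 vpr copy, was seeded at OD 0.01 in PMG+AL medium with 23 nL pinned compound. After 24 h at 30 °C and 99% humidity, viability was read by BacTiter-Glo luminescence.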
LmPK inh – inhibitors of Leishmania mexicana pyruvate kinase | Q27686 | purified LmPK, Kinase-Glo ATP luminescence, 1 h | Potency, µM (series often up to 57.5 µM), for inactives: at the highest dose activity change, negative = inhibition, most hits filed as inhibitors | hit rate 0.37% among 290,000; also: potency is read from the fitted curve at half-maximal effect; % is scaled to controls: 0 for no effect and ±100 for the full control effect
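In 50 mM imidazole pH 7.2 with 7 mM MgCl2, LmPK (0.1 nM) turned over PEP (0.5 mM) and ADP (0.1 mM) for 1 h at room temperature. Luciferase read-out of ATP.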
TbPYK inhibitor – blocks Trypanosoma brucei pyruvate kinase | hit rate 0.12% among 410,000 | AID 624173 | Potency, µM (doses to about 76.8 µM), for inactives: at the top dose activity, negative = inhibition, actives largely listed as inhibitors | TbPYK enzyme, Kinase-Glo Plus ATP luminescence, 45 min; also: potency is read from the fitted curve at half-maximal effect; % is scaled to controls: 0 for no effect and ±100 for the full control effect; nearly all actives have a fitted effect of over 50% in size
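In this concentration-response screen, enzyme-free wells defined baseline while DMSO plates tracked drift. Each reaction combined TbPYK, substrate, compound and 130 uM ADP for 45 min at room temperature. Kinase-Glo Plus luminescence gave the signal.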
Cycloheximide cs – counter-screen hit for Shiga toxin inhibitors, cycloheximide; cell reporter, cycloheximide protein synthesis inhibition counterscreen; max response, %; hit rate 12% among 300,000; AID 2314; in the data active = max response mostly above about 13%, no sharp cut-off; inactive = mostly below about 14%; also: read at 38.3 µM for the half of the compounds with a filed dose; 0% is about no effect
Shiga toxin inh – inhibitors of Shiga toxin in Vero cells | inhibition, % at 38.7 µM | hit rate 9.2% among 290,000 | Vero cells, Shiga toxin protein synthesis inhibition reporter; in the data active = inhibition mostly above about 28%, no sharp cut-off; inactive = mostly below about 43%; also: 0% is about no effect
FBPA Giardia inh – blocks Giardia fructose-bisphosphate aldolase activity | Potency, µM (highest dose often 59.6 µM), inactives show top-dose activity, negative = inhibition, usual class: inhibitors | purified Giardia FBPA | AID 2451 | A8B2U2 | hit rate 0.71% among 290,000; also: potency is read from the fitted curve at half-maximal effect; % is scaled to controls: 0 for no effect and ±100 for the full control effect; nearly all actives have a fitted effect of over 55% in size
Target sequence (A8B2U2 whole entry, looked up): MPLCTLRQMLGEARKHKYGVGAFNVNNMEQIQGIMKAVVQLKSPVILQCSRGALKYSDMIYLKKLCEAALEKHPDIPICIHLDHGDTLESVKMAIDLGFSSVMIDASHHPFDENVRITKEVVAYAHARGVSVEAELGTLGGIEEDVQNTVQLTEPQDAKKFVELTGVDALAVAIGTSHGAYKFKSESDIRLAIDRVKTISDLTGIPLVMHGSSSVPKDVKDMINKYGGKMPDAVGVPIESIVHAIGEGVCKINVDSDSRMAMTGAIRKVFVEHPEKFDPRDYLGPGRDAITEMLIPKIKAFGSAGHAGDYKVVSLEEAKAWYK
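40 nM FBPA preincubated 10 min at RT with compound (up to 57.5 uM final), then substrate plus GAPDH/TPI/NAD/arsenate coupling and diaphorase/resazurin added. Fluorescence read after 20 min at RT, 525/598 nm.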
The depositor's hits bear a star; ? = inconclusive; . = not tested or not shown; + = active, no number; [ ] = another dose, or the depositor's remark. Unless noted, calls follow the shape of the dose curve; as a rule, active = well fitted curve in the direction sought with a large enough effect; inconclusive = small, poorly fitted or top-dose-only effect, or another doubt; inactive = no such curve, though single readings can be large; an effect the other way counts as inactive or inconclusive.

SMILES	RE007 growth inh	LmPK inh	TbPYK inhibitor	Cycloheximide cs	Shiga toxin inh	FBPA Giardia inh
COc1ccc(N/C=C/C(=O)c2ccc(Cl)cc2)cc1	3%	-8%	-8%	63*	69*	4%
O=C(NC(=O)c1ccccc1)Nc1ccccc1	2%	-14%	-3%	42*	51*	0%
CN(/N=C/c1cccnc1)c1cnn(-c2ccc(F)c(Cl)c2)c(=O)c1Cl	7%	4%	-11%	20*	82	4%
CCOc1ccc(CNC(=O)c2ccc3c(c2)c(C)c(C)n3Cc2ccc(Cl)cc2)cc1	.	.	1%[15.4 µM]	.	.	.
CN(C)C(Cc1ccccc1)C(=O)c1c[nH]c2ccccc12 (centres undefined)	-7%	-1%	-7%	28*	63	0%
Cc1ccc(S(=O)(=O)N2CCN(C(=O)COC(=O)COc3ccc(Cl)cc3)CC2)c(C)c1	1%	.	4%	.	.	.
COCCNC(=O)c1ccc2c3n(nc2c1)-c1ccc(C)cc1CO3	?	-9%	-3%	59*	134*	5%
C1=C(c2ccccc2)Nc2ccccc2N=C1c1ccccc1	-15%	-4%	34%	14	36*	2%
Cc1ccccc1/C=c1\s/c(=C\C(=O)C(C)(C)C)[nH]c1=O	-12%	3%	-9%	24*	42	-1%
COCc1c(CCl)cnc(C)c1O	16%	-3%	-10%	8.1*	48*	1%
O=C(NCC(c1ccccc1)N1CCCC1)C1CCN(C(=O)Nc2ccccc2)CC1 (centres undefined)	1%	.	6%	.	.	.
COc1ccc(C)cc1NC(=O)c1cc2c(s1)CCC2	.	2%	-7%	20*	56	-7%
Cc1cccc(-n2ncc3c(NCc4ccccn4)ncnc32)c1	-5%	5%	0%	29*	70*	0%
COc1cc(C(=O)COC(=O)c2ccco2)cc(OC)c1OC	?	.	3%	.	.	.
CCN(Cc1ccncc1)C(=O)c1cc(COc2ccc(F)cc2Cl)on1	-11%	-15%	-11%	-3	-17	.
COc1ccc(/C=C2/SC(=O)N(CC(O)Cn3c4ccccc4c4ccccc43)C2=O)cc1 (centres undefined)	0%	3%	-8%	-1	-9	-9%
COc1ccc(C(=O)COC(=O)c2cc3ccccc3oc2=O)c(OC)c1	-3%	.	-2%	.	.	.
CCOC(=O)CC(NC(=O)c1cc2cccc(OC)c2oc1=O)c1ccc(OC)cc1 (centres undefined)	-8%	-3%	4%	44*	102*	6%
CCc1cccc(NC(=O)CSc2n[nH]c(-c3ccccc3Cl)n2)c1	.	.	-2%	.	.	.
Cc1nn2c(C)c(C(=O)NCC(C)c3ccccc3)cnc2c1-c1ccccc1 (centres undefined)	.	.	0%	.	.	.
CN1c2ccccc2Oc2nnc(N3CCN(Cc4ccccc4)CC3)cc21	?	-16%	-1%	30*	54*	1%
Fc1ccccc1NC(=S)N1CCOCC1	1%	-6%	-1%	10	-6	-9%
COc1ccc(C(=O)Nc2ccc(NC(=O)c3ccccn3)cn2)cc1	-18%	3%	10%	11	78*	0%
Nc1nsc2ccccc12	?	-1%	6%	24*	10	-2%
CCn1c(-c2csc3c2CCCC3)n[nH]c1=S	25%	?	?	15	-7	-5%
SMILES	RE007 growth inh	LmPK inh	TbPYK inhibitor	Cycloheximide cs	Shiga toxin inh	FBPA Giardia inh
O=C(NCCCn1ccnc1)c1cc(-c2cccs2)on1	4%	0%	-4%	46*	154*	3%
O=C(NC12CC3CC(CC(C3)C1)C2)N1CCN(C(=O)c2ccco2)CC1	7%	-1%	-20%	28	10	0%
COc1cccc(-c2nc(-c3ccc(NC(=O)c4cccs4)cc3)no2)c1	5%	-3%	-3%	56*	64*	2%
CCCCn1c(-c2csc3ccccc23)n[nH]c1=S	5%	14µM*	16µM*	-2	-10	10%
Cc1ccc(S(=O)(=O)Nc2ccc(O)c3ccccc23)c(C)c1	-10%	8.9µM*	-20%	12	28	?
O=C(OCn1ncc(Cl)c(Cl)c1=O)c1ccc(C(F)(F)F)cc1	-9%	1%	10%	-1	-6	6%
ONCc1ccccc1	.	.	.	4	1	?
O=C(CCNS(=O)(=O)c1c(Cl)cccc1Cl)OCC(=O)c1ccccc1F	6%	0%	-4%	11	+	-2%
Cc1onc(-c2ccccc2)c1C(=O)Nc1ccncc1	-1%	-4%	-5%	3	-2	7%
CC(=O)C1=C(C)NC(SCC(=O)c2ccccc2)=C(C#N)C1c1ccco1 (centres undefined)	.	9%	.	17	58	?
O=C(/C=C/c1ccccc1)Nc1ccc(Cl)cn1	-22%	-4%	-3%	33*	112*	1%
CC(C)(C)c1ccccc1NC(=O)NC1CCN(Cc2c(F)cccc2Cl)CC1	4%	-7%	-2%	-2	-12	-1%
CCCC(=O)Nc1nc2ccc(C(=O)OCC)cc2s1	17%	2%	-2%	26*	73*	8%
O=C(Nc1c(C(=O)Nc2ccc3c(c2)OCCO3)cnn1-c1ccccc1Cl)c1ccco1	-7%	-2%	1%	77*	149*	-7%
Cc1ccccc1NC(=O)CSc1nc2nccnc2c(=O)n1CCc1c[nH]c2ccccc12	.	.	15%	.	.	.
COc1cccc(C(=O)/C=C/Nc2ccc(S(=O)(=O)Nc3cccc(C(C)=O)c3)cc2)c1	6%	5%	0%	57*	97*	2%
C(=N\N1CCOCC1)/c1cn(-c2ccccc2)nc1-c1ccccc1	-5%	1%	3%	22*	35	-1%
O=C(NC1CCOCC1)C1CCC(=O)N(CCc2cccc(F)c2)C1 (centres undefined)	25%	2%	0%	-2	-6	.
COC(=O)c1cc(C(=O)Nc2ccc(S(N)(=O)=O)cc2)cc([N+](=O)[O-])c1	11%	7%	1%	-1	17	-1%
